Our source for the outcome and AC50 values is PubChem BioAssay (EPA / NIEHS).

Active and inactive are the calls of the source. The calls were made as follows: active = hit-call score of the fitted dose curve at least 0.9, where 1 is the maximum; inactive = score below 0.9.

Read-out in this assay: DNA damage-inducible transcript 3 (DDIT3), DDIT3 (gene 1649)
The experiment in a line: LTEA_HepaRG_DDIT3: Life Technologies and Expression Analysis (LTEA) Assay for DNA damage-inducible transcript 3 (DDIT3) using HepaRG (AID 2283488). To be noted: mRNA level, 48 h; actives raise or lower the signal. On the procedure: LTEA_HepaRG is a cell based, multiplexed-readout assay that uses HepaRG, a human liver cell line, with measurements taken at 48 hours after chemical dosing on a 96-well plate.LTEA_HepaRG_DDIT3 is one of 102 assay component(s) measured in the LTEA HepaRG cell culture assay. It is a marker of Oxidative Stress.Data from the assay component LTEA_HepaRG_DDIT3 was analyzed into 1 endpoint. This assay endpoint, LTEA_HepaRG_DDIT3, was analyzed with bidirectional fitting relative to DMSO as the negative control and baseline of activity. Using a type of inducible reporter, measures of mRNA induction for gain or loss-of-signal activity can be used to understand regulation of transcription factor activity. To generalize the intended target to other relatable targets, this assay endpoint is annotated to the dna binding intended target family, where the subfamily is basic leucine zipper.
A total of 1060 chemcials from the ToxCast library were tested in eight-point concentration-response experiments. Cell culture and cytotoxicity assays were conducted at Thermo Fisher Scientific's Custom Services facility (Madison, WI). A single lot of human HepaRG cells (Thermo Fisher Scientific, Frederick, MD) was used for the cell culture experiments. 96-well format collagen type I coated plates of human HepaRG cells were prepared using established methods. Briefly, cryopreserved HepaRG cells were thawed, plated at a density of approximately 100,000 cells/well in HepaRG Thaw, Plate, and General Purpose media (HPRG770, Thermo Fisher Scientific), and incubated for 48 hours. 0.5% DMSO was selected as vehicle control to balance the requisite need of DMSO in HepaRG cultures to maintain differentiation (for example, baseline metabolism, proportions of hepatocytes vs. cholangiocytes), while enabling further hepatic receptor pathway activation (for example, PXR and CAR) in response to chemical exposure. 48 hours after plating, the culture medium was replaced with HepaRG Serum-Free Incudtion Media. Cells were exposed to each test chemical in duplicate and maintained in CO2 incubators for another 48 hours. Chemical plates were thawed to room temperature and 200x concentrations of treatment groups were prepared. 8-point conentration-reponse curves were made with the highest exposure at 100 uM, followed by half-log dilutions, all in 0.5% DMSO. Each test plate contained variouse controls, induction positive controls (1mM phenobarbital), cytotoxicity positive controls ([…] aflatoxin B1), vehicle controls (0.5% DMSO), and total lysis controls (0.5% DMSO). Cell morphology images were taken using an Essen IncuCyte FLR automated microscope, with six 96-well plates imaged in about 24 minutes. Images were captured and exported and JPEG files. Spent culture media was transfered to black-well plates for the LDH assay, and remaining media was sorted at -80 C for later use. Cells were treated with RLT buffer and frozen until shipped for gene expression analysis. Total RNA was isolated from the cell suspension in 75 uL of Buffer RLT (Qiagen, Germantown, MD 20874) by Quintiles/Expression Analysis (Durham, NC) using a custom isolation procedure. Total RNA from each plate well was transferred to a preamplification plate. Fluidigm's 96.96 Dynamic ArrayTM (Fluidigm, Amsterdam, the Netherlands) technology was used for gene expression analyses by quantitative reverse transcription polymerase chain reaction (qRT-PCR, performed by Quintiles/Expression Analysis, Durham, NC)89. Standard TaqManTM Assays (Applied Biosystems/ThermoFisher Scientific, Foster City, CA) were used to assess the expression of 93 genes selected based on their selectivity and sensitivity to important hepatic receptors known to be modulated by environmental chemicals; importance in human hepatocyte functionality; and hepatotoxicity. […]
Turning to `CCCN(CCC)c1c([N+](=O)[O-])cc(C(F)(F)F)c(N)c1[N+](=O)[O-]`, the result was inactive.

In the case of `CCNc1nc(N)nc(Cl)n1`, the outcome was inactive. With `O=C(O)c1ccccc1`, the compound was classed as inactive. With `CC1(C)C(C=C(Cl)Cl)C1C(=O)OCc1cccc(Oc2ccccc2)c1` (stereo not given), the compound was called inactive. Same read-out and setting: next, `COCCO`: “inactive”; `COC(=O)c1ccc(I)cc1S(=O)(=O)NC(=O)Nc1nc(C)nc(OC)n1`: “inactive”. Still for that read-out and setting: for `CCCCOCCOCCOCc1cc2c(cc1CCC)OCO2` the value was “inactive”; for `CCCOC(=O)c1ccc(C(=O)OCCC)nc1`, “inactive”; for `OB(O)O`, “inactive”.

As for `Cc1nn(C)c(Oc2ccccc2)c1C=NOCc1ccc(C(=O)OC(C)(C)C)cc1`, the AC50 (as a rule, the concentration at which the activity in the assay is half-maximal) is 3.27 µM (active). Regarding `N[C@@H](Cc1cc(I)c(Oc2ccc(O)c(I)c2)c(I)c1)C(=O)O`, the AC50 was 49.7 µM (active). With `S=C([S-])NCCNC(=S)[S-].[Mn+2]`, the AC50 was 6.1 µM (active). For `COC(=O)c1ccccc1C(=O)O`, the compound was called inactive. With `CC(C)(C)[C@@H](O)[C@@H](Cc1ccc(Cl)cc1)n1cncn1`, the result was inactive. On to `CCCCC(CC)COC(=O)c1ccccc1C(=O)O` (stereo not given), for which the outcome was inactive. Take `CC(=O)[C@H]1CC[C@H]2[C@@H]3CCC4=CC(=O)CC[C@]4(C)[C@H]3CC[C@]12C`: the AC50 was 27.2 µM (active).

As to `C#C[C@]1(O)CC[C@H]2[C@@H]3CCC4=CC(=O)CC[C@@H]4[C@H]3CC[C@@]21CC`, the compound was classed as inactive. Turning to `C[C@]12CC[C@@H]3c4ccc(O)cc4C[C@@H](CCCCCCCCCS(=O)CCCC(F)(F)C(F)(F)F)[C@H]3[C@@H]1CC[C@@H]2O` (stereo not given in full), the AC50 was 9.92 µM (active). Regarding `CCCCCCC(C)OC(=O)COc1nc(F)c(Cl)c(N)c1Cl` (stereo not given), the compound was classed as inactive. Turning to `CCCCOC(=O)[C@@H](C)Oc1ccc(Oc2ccc(C(F)(F)F)cn2)cc1`, the compound was called inactive. `CCC(C)OC(=O)N1CCCCC1CCO` (stereo not given): the outcome was inactive. The same measure, in the same setting: next, `c1ccc2[nH]c(-c3cscn3)nc2c1`: “inactive”. With `Oc1ccc(C(c2ccc(O)cc2)C(Cl)(Cl)Cl)cc1`, the AC50 was 80.3 µM (active). In the case of `COc1c(Cl)ccc(Cl)c1C(=O)O`, the call was inactive. On the same count and under the same terms, next, `CCCOC(=O)NCCCN(C)C`: “inactive”; `O=C(O)C1(C(=O)Nc2ccc(Cl)cc2Cl)CC1`: “inactive”. Regarding `CCOC(=O)NCCOc1ccc(Oc2ccccc2)cc1`, the AC50 is 89 µM (active). In the case of `CC(C)CCCCCCc1ccc(O)cc1`, the compound was classed as inactive.

For `CCSC(=O)N(CC(C)C)CC(C)C`, the compound was called inactive.

Turning to `CCOC(=O)c1ccc(O)cc1`, the result was inactive. `N#CSCSc1nc2ccccc2s1`: the result was inactive. Same read-out and setting: next, `CCN(Cc1c(F)cccc1Cl)c1c([N+](=O)[O-])cc(C(F)(F)F)cc1[N+](=O)[O-]`: “inactive”; `CCOC(=O)COc1cc(-n2ncc(C(F)(F)F)c(C)c2=O)c(F)cc1Cl`: “inactive”. The same measure, in the same setting: for `O=C(c1ccc(O)cc1O)c1ccc(O)cc1O` the value was “inactive”; for `c1ccc(Nc2ccccc2)cc1`, “inactive”.

Turning to `CCCCC(CC)CN1C(=O)C2C3C=CC(C3)C2C1=O` (stereo not given), the AC50 is 72.7 µM (active). Same read-out and setting: next, `O=C(Nc1ccc([N+](=O)[O-])cc1Cl)c1cc(Cl)ccc1O`: 3.35 µM (active). Consider `CC(=O)S[C@@H]1CC2=CC(=O)CC[C@]2(C)[C@H]2CC[C@@]3(C)[C@@H](CC[C@@]34CCC(=O)O4)[C@H]12`, for which the result was inactive. Regarding `COC(=O)CSc1cc(N=c2sc(=O)n3n2CCCC3)c(F)cc1Cl`, the call was inactive. Take `CCOC(=O)C(C)Oc1ccc(Oc2nc3ccc(Cl)cc3o2)cc1` (stereo not given): the compound was classed as inactive.
